Among the data in PubChem BioAssay (NCI) are growth inhibition values, retold here.

Molecules are shown by their SMILES. This is part of a sample that, as a whole, favours compounds with a hit. Of some 79,000 tested, about 15% had one in any assay. Values without a mark were called inactive. Calls of active or inactive are those of the source. No stated cut-off is given here; in the data, active means growth inhibition above about 70%; inactive means the rest.

The nature of test [1]: NCI Yeast Anticancer Drug Screen. Data for the rad50 strain (AID 155).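 Further: 0% = growth of vehicle-only cultures of the same strain.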 The following applies: S. cerevisiae rad50 strain growth inhibition, stronger effect = higher value. The method, boiled down:
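Growth of the mutant yeast was measured after compound exposure and referenced to vehicle-treated cultures.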

Test [2] can be described thus: NCI Yeast Anticancer Drug Screen. Data for the mec2-1 strain (AID 157). The following applies: S. cerevisiae mec2-1 strain, stronger effect = higher value. In a few lines:
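mec2-1 yeast strain, carrying an alteration in DNA damage repair or cell cycle control, was exposed to compounds; growth inhibition was measured relative to vehicle-treated controls.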

The nature of test [3]: NCI Yeast Anticancer Drug Screen. Data for the sgs1 mgt1 strain (AID 161).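 Further: 0% = growth of cultures given vehicle only.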 The conditions noted are these: S. cerevisiae sgs1 mgt1 strain, stronger effect = higher value. The method, boiled down:
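Yeast cells carrying a defined DNA-repair defect were exposed to test compounds. Growth inhibition was measured relative to vehicle-treated controls.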

Test [4] can be described thus: NCI Yeast Anticancer Drug Screen. Data for the cln2 rad14 strain (AID 165).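 Further: 0% = growth equal to vehicle treated cultures.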 The following applies: S. cerevisiae cln2 rad14 strain, stronger effect = higher value. In a few lines: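 Yeast carrying cln2 and rad14 alterations (cell cycle control and DNA damage repair) were exposed to compounds. Growth inhibition was measured against vehicle-treated controls.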
Test [5] in a line: NCI Yeast Anticancer Drug Screen. Data for the bub3 strain (AID 167). The following applies: S. cerevisiae bub3 mutant strain, stronger effect = higher value. In a few lines: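 Whole-cell yeast assay. The mutant strain was incubated with compounds, and growth inhibition was determined by comparison with vehicle-treated cells.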
Test [6] in a line: NCI Yeast Anticancer Drug Screen. Data for the mlh1 rad18 strain (AID 175). The conditions noted are these: S. cerevisiae mlh1 rad18 strain growth inhibition, stronger effect = higher value. In a few lines: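 Growth inhibition of the yeast strain was measured after compound exposure and expressed relative to vehicle-treated controls. The strain carries defined defects in DNA damage repair.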

The mark [7] stands for this setting: at 5.0 µM (retest, dose inferred, filed as 0.5).
Setting [8] is: at 50.0 µM (retest, dose inferred, filed as 5.0).

`O=C(CCl)Oc1c(Br)cc(-c2ccccc2)cc1Br`: the growth inhibition in test [1] (setting [7]) is 32%; in test [1] (setting [8]) it was 95% (active); in test [1] (at 50.0 µM), 77.3% (active); in test [2] (setting [7]), 42%; in test [2] (setting [8]), 99% (active); in test [2] (at 50.0 µM), 56.1%. Moreover, the growth inhibition in test [3] (setting [7]) is 65%; in test [3] (setting [8]), 99% (active); in test [3] (at 50.0 µM) it was 88.8% (active); in test [4] (setting [7]), 57%; in test [4] (setting [8]) it was 97% (active); in test [4] (at 50.0 µM) it was 41.9%. The growth inhibition in test [5] (setting [7]) is 30%; in test [5] (setting [8]), 98% (active); in test [5] (at 50.0 µM) it was 16.9%; in test [6] (setting [7]), 73% (active); in test [6] (setting [8]), 95% (active); in test [6] (at 50.0 µM), 82.2% (active).
Consider `O=c1c(S(=O)(=O)Oc2ccccc2)coc2cc(F)ccc12`, for which the growth inhibition is 99% (active) in test [1] (setting [7]); 100% (active) in test [1] (setting [8]); 81.7% (active) in test [1] (at 50.0 µM); 99% (active) in test [2] (setting [7]); 100% (active) in test [2] (setting [8]); 86.7% (active) in test [2] (at 50.0 µM). In addition, the growth inhibition in test [3] (setting [7]) was 99% (active); in test [3] (setting [8]), 100% (active); in test [3] (at 50.0 µM), 90.2% (active); in test [4] (setting [7]), 99% (active); in test [4] (setting [8]), 100% (active); in test [4] (at 50.0 µM) it was 91.5% (active). For the same compound, the growth inhibition was 99% (active) in test [5] (setting [7]); 100% (active) in test [5] (setting [8]); 91% (active) in test [5] (at 50.0 µM); 99% (active) in test [6] (setting [7]); 100% (active) in test [6] (setting [8]); 93.1% (active) in test [6] (at 50.0 µM).
For `Nc1nc(N)c2c(ccc3c2ccn3Cc2cccc([N+](=O)[O-])c2)n1`, the growth inhibition was 39% in test [1] (setting [7]); 60% in test [1] (setting [8]); 19.9% in test [1] (at 50.0 µM); 70% (active) in test [2] (setting [7]); 90% (active) in test [2] (setting [8]); 0.75% in test [2] (at 50.0 µM). Further, the growth inhibition was 56% in test [3] (setting [7]); 67% in test [3] (setting [8]); 54.4% in test [3] (at 50.0 µM); 38% in test [4] (setting [7]); 53% in test [4] (setting [8]); 57.5% in test [4] (at 50.0 µM). The growth inhibition is 43% in test [5] (setting [7]); 51% in test [5] (setting [8]); 83.5% (active) in test [5] (at 50.0 µM); 29% in test [6] (setting [7]); 46% in test [6] (setting [8]); 14.6% in test [6] (at 50.0 µM).
With `COC(=O)c1[nH]c(=O)c(C#N)c(C(=O)OC)c1C(=O)c1ccc(Cl)c(Cl)c1`, the growth inhibition in test [1] (setting [7]) is -19%; in test [1] (setting [8]), 90% (active); in test [1] (at 50.0 µM), 97% (active); in test [2] (setting [7]), -18%; in test [2] (setting [8]), 55%; in test [2] (at 50.0 µM), 73% (active). For the same compound, the growth inhibition in test [3] (setting [7]) was 23%; in test [3] (setting [8]) it was 72% (active); in test [3] (at 50.0 µM), 95.4% (active); in test [4] (setting [7]), 3%; in test [4] (setting [8]) it was 61%; in test [4] (at 50.0 µM), 46.1%. Also, the growth inhibition was -22% in test [5] (setting [7]); 90% (active) in test [5] (setting [8]); 79.5% (active) in test [5] (at 50.0 µM); -12% in test [6] (setting [7]); 90% (active) in test [6] (setting [8]); 93.9% (active) in test [6] (at 50.0 µM).
Turning to `COc1cc(OC)c(SSCCCCS(=O)O)c(OC)c1`, the growth inhibition in test [1] (setting [7]) is 0%; in test [1] (setting [8]), 14%; in test [1] (at 50.0 µM), 10.6%; in test [2] (setting [7]) it was 1%; in test [2] (setting [8]), 44%; in test [2] (at 50.0 µM) it was 21.5%. Further, the growth inhibition was 11% in test [3] (setting [7]); 55% in test [3] (setting [8]); 41.5% in test [3] (at 50.0 µM); -13% in test [4] (setting [7]); 25% in test [4] (setting [8]); 44.7% in test [4] (at 50.0 µM). The growth inhibition was 7% in test [5] (setting [7]); 63% in test [5] (setting [8]); -26.2% in test [5] (at 50.0 µM); 1% in test [6] (setting [7]); 36% in test [6] (setting [8]); 40.8% in test [6] (at 50.0 µM).
In the case of `Cc1ccc(N=C=C(c2ccccc2)c2ccccc2)cc1`, the growth inhibition is 12% in test [1] (setting [7]); 46% in test [1] (setting [8]); 67.5% in test [1] (at 50.0 µM); 26% in test [2] (setting [7]); 39% in test [2] (setting [8]); 59.3% in test [2] (at 50.0 µM). The growth inhibition was 17% in test [3] (setting [7]); 70% (active) in test [3] (setting [8]); 65.8% in test [3] (at 50.0 µM); 9% in test [4] (setting [7]); 35% in test [4] (setting [8]); 48% in test [4] (at 50.0 µM). Besides, the growth inhibition was 28% in test [5] (setting [7]); 58% in test [5] (setting [8]); 67.2% in test [5] (at 50.0 µM); 30% in test [6] (setting [7]); 77% (active) in test [6] (setting [8]); 71.2% (active) in test [6] (at 50.0 µM).
For `N#Cc1c(SCc2ccc(Cl)cc2)nsc1Nc1ccc(Cl)cc1`, the growth inhibition in test [1] (setting [7]) is 90% (active); in test [1] (setting [8]), 95% (active); in test [1] (at 50.0 µM), 86.2% (active); in test [2] (setting [7]) it was 91% (active); in test [2] (setting [8]), 95% (active); in test [2] (at 50.0 µM) it was 88% (active). The growth inhibition in test [3] (setting [7]) was 91% (active); in test [3] (setting [8]), 98% (active); in test [3] (at 50.0 µM) it was 87.2% (active); in test [4] (setting [7]), 87% (active); in test [4] (setting [8]), 97% (active); in test [4] (at 50.0 µM), 87.7% (active). Further, the growth inhibition in test [5] (setting [7]) is 86% (active); in test [5] (setting [8]) it was 98% (active); in test [5] (at 50.0 µM), 21%; in test [6] (setting [7]) it was 93% (active); in test [6] (setting [8]), 93% (active); in test [6] (at 50.0 µM), 86% (active).
`CC(=O)/C=C1\C(=O)Nc2ccccc21`: the growth inhibition in test [1] (setting [7]) is 20%; in test [1] (setting [8]), 97% (active); in test [1] (at 50.0 µM) it was 85.1% (active); in test [2] (setting [7]) it was 10%; in test [2] (setting [8]), 100% (active); in test [2] (at 50.0 µM), 91.6% (active). Also, the growth inhibition is 16% in test [3] (setting [7]); 92% (active) in test [3] (setting [8]); 91.7% (active) in test [3] (at 50.0 µM); 26% in test [4] (setting [7]); 95% (active) in test [4] (setting [8]); 32.9% in test [4] (at 50.0 µM). The growth inhibition was 12% in test [5] (setting [7]); 99% (active) in test [5] (setting [8]); 87.7% (active) in test [5] (at 50.0 µM); 14% in test [6] (setting [7]); 99% (active) in test [6] (setting [8]); 78.7% (active) in test [6] (at 50.0 µM).
In the case of `O=C1OC(CCCl)(c2ccccc2)CC1CN1CCOCC1` (stereo not given), the growth inhibition was 10% in test [1] (setting [7]); 81% (active) in test [1] (setting [8]); 70% (active) in test [1] (at 50.0 µM); -10% in test [2] (setting [7]); 90% (active) in test [2] (setting [8]); 57.9% in test [2] (at 50.0 µM). In addition, the growth inhibition was -2% in test [3] (setting [7]); 75% (active) in test [3] (setting [8]); 59% in test [3] (at 50.0 µM); 15% in test [4] (setting [7]); 56% in test [4] (setting [8]); 41.8% in test [4] (at 50.0 µM). For the same compound, the growth inhibition in test [5] (setting [7]) is 30%; in test [5] (setting [8]) it was 94% (active); in test [5] (at 50.0 µM), 71.5% (active); in test [6] (setting [7]), -7%; in test [6] (setting [8]) it was 91% (active); in test [6] (at 50.0 µM) it was 73.6% (active).
On to `CCN(CC)CC(C)(C)C(=O)/C=C/c1ccc(Cl)c(Cl)c1`, for which the growth inhibition in test [1] (setting [7]) is 6%; in test [1] (setting [8]), 98% (active); in test [1] (at 50.0 µM) it was 97.9% (active); in test [2] (setting [7]) it was 9%; in test [2] (setting [8]), 98% (active); in test [2] (at 50.0 µM) it was 99.2% (active). Besides, the growth inhibition was 18% in test [3] (setting [7]); 94% (active) in test [3] (setting [8]); 98% (active) in test [3] (at 50.0 µM); 4% in test [4] (setting [7]); 97% (active) in test [4] (setting [8]); 89.2% (active) in test [4] (at 50.0 µM). The growth inhibition is 1% in test [5] (setting [7]); 98% (active) in test [5] (setting [8]); 98.8% (active) in test [5] (at 50.0 µM); 8% in test [6] (setting [7]); 97% (active) in test [6] (setting [8]); 99% (active) in test [6] (at 50.0 µM).
